MCF10A rerep – induces DNA re-replication in MCF 10a normal breast cells | MCF 10A DNA re-replication, Hoechst nuclear intensity, 48 h | Potency, µM (highest dose often 46.1 µM), for inactives: at the highest dose activity, positive = re-replication, usual class: activators | 2.9% of 350,000 active | AID 624296; further: % of control where 0% means no effect; nearly all actives have a fitted effect of over 50% in size
KB-3-1 cytotox – kills parental KB-3-1 adenocarcinoma cells; AID 1347075; Potency, µM (top dose mostly 46.1 µM), hits mostly cytotoxic; 1.4% of 400,000 active; KB-3-1 viability, CellTiter-Glo ATP luminescence, 72 h; further: on the % scale 0 is the no-effect control and ±100 the full control effect; nearly all actives have a fitted effect of over 60% in size
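Screening of KB-3-1 cells (DMEM, 10% FBS, phenol-red free) ran from lowest to highest compound concentration; after 72 h at 37 °C viability was read luminescently and curves fitted.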
SW480 rerep – induces DNA re-replication in SW480 colon adenocarcinoma cells | SW480 DNA re-replication, Hoechst DNA content imaging, 48 h | Potency, µM (titrated, usually from 46.1 µM), inactives show top-dose re-replication activation, hits mostly activators | 1.8% of 340,000 active | AID 624297; further: % of control where 0% means no effect; nearly all actives have a fitted effect of over 55% in size
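First, 250 cells per well were seeded. Next, compound or vehicle (23 nL) was pinned in, plates sat 48 hr at 37 C. Finally Hoechst was added for 40 min before fluorescence scanning.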
12-LOX inh – blocks human arachidonate 12S-lipoxygenase. Potency, µM (series often up to 108 µM), without a hit: at the top dose activity change, negative = inhibition, actives largely listed as inhibitors. purified 12hLO, xylenol orange hydroperoxide absorbance. 1.1% of 580,000 active. P18054. AID 1671190; further: on the % scale 0 is the no-effect control and ±100 the full control effect
Target sequence (P18054 whole entry, looked up): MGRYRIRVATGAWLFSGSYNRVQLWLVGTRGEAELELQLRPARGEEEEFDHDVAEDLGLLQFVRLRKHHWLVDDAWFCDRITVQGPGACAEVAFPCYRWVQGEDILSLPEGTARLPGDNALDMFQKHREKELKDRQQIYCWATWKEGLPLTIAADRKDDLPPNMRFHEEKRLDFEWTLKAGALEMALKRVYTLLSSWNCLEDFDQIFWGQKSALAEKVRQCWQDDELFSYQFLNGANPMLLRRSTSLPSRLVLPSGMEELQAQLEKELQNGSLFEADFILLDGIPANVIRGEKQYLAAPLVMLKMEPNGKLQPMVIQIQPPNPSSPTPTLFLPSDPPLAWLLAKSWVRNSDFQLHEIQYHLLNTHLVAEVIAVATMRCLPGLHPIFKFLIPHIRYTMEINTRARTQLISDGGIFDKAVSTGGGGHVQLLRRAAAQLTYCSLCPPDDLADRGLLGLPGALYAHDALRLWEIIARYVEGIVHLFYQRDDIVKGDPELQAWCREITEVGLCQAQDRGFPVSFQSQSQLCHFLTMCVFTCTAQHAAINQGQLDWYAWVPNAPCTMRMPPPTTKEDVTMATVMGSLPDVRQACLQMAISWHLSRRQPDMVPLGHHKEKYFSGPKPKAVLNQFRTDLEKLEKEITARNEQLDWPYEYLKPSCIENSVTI
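Purified human 12hLO at 150 nM in 25 mM Hepes, 0.01% Triton X-100, pH 7.0, preincubated 15 min at room temperature with compound. Reaction started with 40 uM arachidonic acid, 30 min at room temperature. Hydroperoxide measured by Fe-xylenol orange, 573/405 nm absorbance ratio.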
KB-V1 MDR tox – kills drug-selected multidrug resistant KB-V1 cells; KB-V1 MDR cells viability, CellTiter-Glo, 72 h; Potency, µM (highest dose often 46.1 µM), usual class: cytotoxic; 3.4% of 400,000 active; AID 1347076; further: on the % scale 0 is the no-effect control and ±100 the full control effect; nearly all actives have a fitted effect of over 60% in size
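Luminescent ATP read-out (CellTiter-Glo, 10 min) measures survival of drug-selected KB-V1 MDR cells after 72 h, 37 degrees C compound exposure. Medium: phenol-red-free DMEM, 10% FBS. Values from fitted concentration-response curves.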
PINK1 modulator – modulators of PINK1 expression; PINK1 immunofluorescence, high-content cytometry, 24 h; Potency, µM (doses to about 76.6 µM), for inactives: at the highest dose activation (PINK1 increase), hits mostly activators; 0.2% of 410,000 active; AID 624263; active means well fitted activation curve with a large enough effect; inconclusive means small, poorly fitted or top-dose-only effect; cell line not stated here; further: % of control where 0% means no effect; nearly all actives have a fitted effect of over 65% in size
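Cells are seeded, rested 12 hours, then given compound at five concentrations or DMSO for 24 hours. After fixation, blocking and antibody staining, PINK1 amount and mitochondrial localization are scored; CCCP serves as control.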
Starred values were filed as active, the others as inactive; i = inactive; ? = inconclusive; . = no result given; [ ] = dose if it differs, or a comment. A selection: hits, their analogues and other compounds. The true share with any hit is near 5.8%. Unless noted, the call rests on the fitted dose curve; in most records, active means well fitted curve in the direction sought with a large enough effect; inconclusive means small, poorly fitted or top-dose-only effect, or another doubt; inactive means no such curve, though single readings can be large; an effect the other way counts as inactive or inconclusive. Potency means the concentration at half of the fitted maximal effect.

SMILES | MCF10A rerep | KB-3-1 cytotox | SW480 rerep | 12-LOX inh | KB-V1 MDR tox | PINK1 modulator
O=C(/C=C/c1ccco1)NC(=S)Nc1nc(-c2ccc(Cl)cc2)cs1 | 21µM* | ? | -2% | ? | ? | 8%
CCCn1c(=O)c2ccccc2n2c(=S)[nH]nc12 | 0% | i | -6% | -26% | i | 3%
OC(c1ccccc1)(c1nc(-c2cccc(C(F)(F)F)c2)cs1)C(F)(F)F (stereo unspecified) | . | i | . | -24% | ? | -1%
Cc1ccc(NC(=O)c2cc3ccccc3oc2=N)cc1 | -1% | i | ? | 10% | i | -1%
O=C(CCN1CCCC1)c1cccs1 | 23µM* | i | 103% | 0% | i | 1%
COc1ccc(-c2oc(=O)c3cc(OC)c(OC)cc3c2-c2ccc3c(c2)OCO3)cc1 | 26% | i | ? | -15% | i | 0%
Cc1c(NC(=O)/C(C#N)=C/c2ccc(-c3cccc(Cl)c3)o2)c(=O)n(-c2ccccc2)n1C | ? | ? | ? | ? | 9.2µM* | 8%
O=C1NCc2ccccc2CC12CCCN2CC1=CCCCC1 (stereo unspecified) | . | . | . | 15%[6.33 µM] | . | .
O=C(Nc1cccc(Br)c1)N1CCC2(CC1)SCC(=O)N2Cc1ccccc1 | . | . | . | 28% | . | .
Cc1c(C)n(CC(O)CN2CCCCCC2)c2ccccc12 (stereo unspecified) | 2% | i | 1% | 0% | i | -1%
N#C/C(=N\Nc1ccc([N+](=O)[O-])cc1)C(N)=S | ? | ? | -9% | 25µM* | ? | 25µM*
Cc1ccc(C(C(=O)NCc2ccco2)N(C(=O)CNC(=O)c2cccs2)c2c(C)cc(C)cc2C)cc1 (stereo unspecified) | 5% | i | 1% | 6% | ? | 21%[38.3 µM]
Clc1ccc(C2=NN(c3ccccc3)C(c3ccco3)C2)cc1 (stereo unspecified) | 0.73µM* | i | 3.7µM* | 0% | i | 13%
c1ccc(CNc2nc(-c3ccccc3)nc3ccccc23)cc1 | 9% | i | 1% | 22% | ? | ?
CCOC(=O)C1=C(C)N=C2SC=C(CC(=O)NCC3CC3)N2C1c1ccccc1OC (stereo unspecified) | . | . | . | 9% | . | .
CCOc1ccc(OCCNC(=O)c2oc3ccccc3c2COC)cc1 | ? | i | -5% | -13% | 21µM* | 2%
CC(C)c1ccccc1NC(=O)Cn1c(/C=C/c2ccccc2)nc2ccccc21 | 10µM* | i | 9.2µM* | . | ? | 3%
c1ccc(-c2nn[nH]n2)cc1 | -9% | i | 0% | -1% | i | 6%
CCCCn1c(=NC(C)=O)c(C#N)cc2c(=O)n3cccc(C)c3nc21 | 12µM* | ? | 21µM* | -3% | i | 8%
N#Cc1ccc(N2CCC(C(=O)Nc3cccc(S(=O)(=O)N4CCCC4)c3)CC2)nc1 | . | . | . | -16% | . | .
Cc1noc(C)c1C(=O)Nc1nc(-c2ccc(F)c(F)c2)cs1 | -6% | i | -8% | ? | 21µM* | 12%
O=C(Nc1ccccc1)c1ccc(CN2CCc3ccccc3C2)cc1 | ? | ? | 10% | -7% | ? | 7%
COc1ccc(/C=C/C(=O)c2ccncc2)c2ccccc12 | 12µM* | i | ? | ? | i | -3%
COc1ccc(C(=O)Nc2c(C(=O)c3ccccc3)oc3ccccc23)cc1 | . | i | . | -14% | i | 0%
CN(C(=O)Cc1nn(C)c(=O)c2ccccc12)C1CCCCCCC1 | . | . | . | -27% | . | .
SMILES | MCF10A rerep | KB-3-1 cytotox | SW480 rerep | 12-LOX inh | KB-V1 MDR tox | PINK1 modulator
O=C(NC1CCC(C(F)(F)F)CC1)c1ccc(Cl)nc1 (stereo unspecified) | . | . | . | -6% | . | .
CCOC(=O)C1(C(F)(F)F)N=C(C(F)(F)F)Nc2ccc(F)cc21 (stereo unspecified) | -2% | i | 13µM* | -10% | ? | 12%
Oc1cccc(C(Nc2nccs2)c2ccc3cccnc3c2O)c1 (stereo unspecified) | 12µM* | 3.3µM* | ? | ? | ? | -1%
O=C(c1cccc(Oc2ccccc2)c1)N1CC[C@@]2(O)CCNC[C@H]2C1 | . | . | . | 7% | . | .
CC(C)CC(=O)NC(Nc1ccc([N+](=O)[O-])cc1)C(Cl)(Cl)Cl (stereo unspecified) | 5% | ? | 2% | ? | 18µM* | ?
O=C(Nc1ccc2c(c1)CCC2)c1cccc(OC(F)F)c1 | 0% | i | 4% | ? | i | 3%
CCCCOc1ccc(NC2=NC3(CCCCC3)N=C(N)N2)cc1 | ? | 15µM* | 4% | ? | i | 24%
CCOc1ccc(NC(=O)/C(C#N)=C/c2cn(CC(=O)O)c3ccccc23)cc1 | ? | i | -3% | -13% | i | 1%
Clc1cccc(/C=N/N=C/c2cccc(Cl)c2)c1 | . | . | . | 9% | . | .
COc1ccc(OC)c(/C=N/NC(=S)NCCc2ccccc2)c1 | 0% | i | -1% | 45µM* | i | -1%
N#Cc1cccc(NC(=O)C2SC(=Nc3ccccc3)C(C(=O)N3CCOCC3)=C2N)c1 (stereo unspecified) | -2% | i | 0% | -6% | i | 3%
COc1ccc(C(=O)C2CCN(CC(=O)Nc3cc(C)cc(C)c3)CC2)cc1 | ? | i | 28% | 1% | ? | 2%
CCOc1ccc(N(CC(=O)Nc2ccccc2OCC)S(=O)(=O)c2c(C)noc2C)cc1 | 1.3µM* | 3.3µM* | 5.8µM* | 1% | 5.8µM* | 7%
Cc1cc(C)c2nc(-c3ccccn3)cc(C(=O)NCc3ccc(S(N)(=O)=O)cc3)c2c1 | 13µM* | i | -2% | 6% | i | 0%
COc1cc(C(C(=O)NC2CCCCC2)N(C(=O)Cc2c[nH]c3ccccc23)c2ccc(C)cc2)cc(OC)c1OC (stereo unspecified) | 4% | ? | 11% | -9% | 23µM* | 5%
C=CCOc1ccccc1CNc1ccccc1C | ? | i | 8.2µM* | -10% | i | 7%
COc1ccc(/C=C2\N=C(SC)N(c3ccccc3OC)C2=O)cc1 | ? | ? | 18µM* | -27% | i | 2%
Cc1oc(-c2cccs2)nc1C(=O)NC(C)CN1CCOCC1 (stereo unspecified) | . | . | . | 7% | . | .
Cc1c(Cl)cccc1N=Cc1ccc(C=Nc2cccc(Cl)c2C)cc1 | . | . | . | 1% | . | .
CCOC(=O)c1cn2nc(-c3ccc(OC)cc3)cc2nc1C1CCN(C(=O)OC(C)(C)C)CC1 | ? | i | 21% | 9% | 6.5µM* | 1%
CC(=O)c1ccc(NC(=O)Cc2c(C)c3ccc(O)cc3oc2=O)cc1 | . | . | . | -8% | . | .
Cc1ccc(C)c(N2CCN(C(=O)C3CCCCN3S(=O)(=O)c3ccc(F)cc3)CC2)c1 (stereo unspecified) | 19% | ? | 5% | -21% | 2.6µM* | 0%
Cc1cccc(-c2ncc(CN3CCN(CCC(C)C)C(CCO)C3)cn2)c1 (stereo unspecified) | -2% | i | 23µM* | 1% | ? | -1%
Clc1ccc(COn2c(-c3ccccc3)nc3ccccc32)cc1 | 21µM* | ? | ? | -6% | ? | -4%[38.3 µM]

High-throughput results from PubChem.
